Assay results from PubChem BioAssay AID463173 (ICCB-Longwood Screening Facility, Harvard Medical School, 2010).
Out of some 52,000 compounds screened, about 4,300 (8.3%) were called active. Shown is part of a subset that was picked to be rich in actives. Values without a mark were called inactive. Cut-off read from the data, not from the text of the source: active = survival mostly below about 52% (no sharp cut-off); inactive = mostly above about 56%.

system: DeltatarO mutant; assay: growth inhibition of S. aureus wild type versus tarO mutant, primary screen, teichoic acid synthesis inhibitors, RN4220, OD600 (AID 463173); conditions: OD600, 18 h, stronger effect = lower value, screened at 18.75 µg/mL (by protocol)

SMILES	survival
Cc1ccc(-c2nc(NC(=O)CSc3ccc4ccccc4n3)ns2)cc1	77%
Cc1cccc(Cc2cnc(NC(=O)C3Cc4ccc(C)cc4C(=O)O3)s2)c1 (configuration not stated)	85%
O=C(NCc1ccccc1)N(Cc1nc2ccccc2c(=O)[nH]1)C1CCCC1	52% (active)
Cc1ccccc1CN1C(=O)c2ccccc2Sc2ccc(C(=O)NCc3cccs3)cc21	93%
O=C(CN1C(=O)c2cccc3cccc1c23)N1CCCC1	85%
COc1ccccc1OCC(=O)Nc1nc2c(s1)CC(C)CC2 (configuration not stated)	69%
Cc1ccc2cc(CN(CCN(C)C)C(=O)NC3CCCCC3)c(=O)[nH]c2c1	101%
CCOc1ccc(/C=C/c2nc3ccccc3n2S(=O)(=O)c2ccc(Br)cc2)cc1	59%
CCOC(=O)c1c(NC(=O)c2cc(-c3ccc(Br)cc3)on2)sc(C)c1C	166%
COc1cccc(CNCCSc2nnnn2C)c1OCc1ccccc1	79%
CCCC(=O)Nc1nnc(SCc2cc(=O)n3ccccc3n2)s1	87%
O=C(CSc1oc(-c2cccs2)nc1S(=O)(=O)c1ccccc1)Nc1ccc(F)cc1	55%
O=C(CSc1nc2cc3ccccc3cc2[nH]1)Nc1cccc(C(F)(F)F)c1	74%
COc1ccc(N2CC(NC(=O)CCCc3ccccc3)CC2=O)cc1 (configuration not stated)	32% (active)
COc1cccc(N2CCN(C(=O)c3nn(C)c4c3CSc3ccc(C)cc3-4)CC2)c1	117%
N#CCNS(=O)(=O)c1ccccc1	97%
Cn1ccc2c(OCC(=O)Nc3ccc(OC(F)(F)F)cc3)cccc2c1=O	95%
Cc1cc2n(n1)C(c1ccccc1)Nc1ccccc1-2 (configuration not stated)	93%
Cc1c(CCNC(=O)c2c(F)cccc2F)sc2nc(-c3ccc(F)cc3)nn12	117%
Cc1cc(C)cc(NC(=O)CSc2nccn2C2CCCC2)c1	94%
COc1cc(C)c(Cl)cc1S(=O)(=O)NCCc1c(C)[nH]c2ccccc12	37% (active)
Cc1oc(-c2cccc(Cl)c2)nc1CSc1nnc(C)n2c1cc1occc12	79%

SMILES	survival
Cc1ccc(Cl)cc1NC(=O)Cn1c(=O)oc2cc(S(=O)(=O)N3CCCC3)ccc21	81%
CCOC(=O)c1ccc(NC(=O)CN(Cc2ccc(C)cc2)S(=O)(=O)c2ccc(C)cc2)cc1	58%
Cc1ccc(C2=CC(c3c(F)cccc3Cl)n3ncnc3N2)cc1C (configuration not stated)	64%
N#Cc1ccccc1Cn1c(=O)n(-c2ccc(F)c(Cl)c2)c(=O)c2sccc21	112%
CCCc1cc(=O)[nH]c(Nc2cc(C)cc(C)c2)n1	108%
CCOC(=O)c1oc2ccccc2c1CN(C)CCc1ccccc1	70%
CSc1ccc(C2c3c(oc4cc(C)cc(C)c4c3=O)C(=O)N2Cc2ccco2)cc1 (configuration not stated)	57%
Cc1ccc(CNC(=O)CCC(=O)N2CC(C)Sc3ccccc32)cc1 (configuration not stated)	45% (active)
O=C(Cc1cccs1)NC1CC(=O)N(c2ccc(F)cc2)C1 (configuration not stated)	99%
CCc1ccc(CNCc2c(C(=O)O)n(Cc3ccc(C)cc3)c3cc(C)ccc23)cc1	14% (active)
O=C(Nc1cccc2cccnc12)c1ccccc1[N+](=O)[O-]	68%
COc1ccc(-c2cn3nc(N4CCCC(C(=O)Nc5cccc(Cl)c5C)C4)sc3n2)cc1 (configuration not stated)	82%
Cc1ccc(-c2nnc(SCC(=O)N3CCc4ccccc43)o2)cc1	95%
O=C(CCSc1nnc(-c2ccco2)o1)Nc1ccccc1	86%
Cc1nn(-c2ccccc2)c(-n2cccc2)c1C(=O)NCc1ccccc1Cl	2% (active)
Cc1ccccc1CSc1cn(CC(=O)N2CCCCCC2)c2ccccc12	68%
COc1ccc2oc(-c3ccc(C)c(NC(=O)c4sc5ccccc5c4Cl)c3)nc2c1	48% (active)
Cc1nc2ccc(C(=O)N3CCN(Cc4ccccc4)CC3)cc2[nH]1	104%
COc1ccc(CN(Cc2ccco2)c2cnc(S(C)(=O)=O)nc2C(=O)Nc2ccc(F)cc2)cc1	49%
O=C1CC(N2CCCC2)C(=O)N1c1ccccc1 (configuration not stated)	96%
O=C(O)c1cc(N2C(=O)C3CC=CCC3C2=O)ccc1NCc1cccnc1 (configuration not stated)	90%
COc1ccc(NC(=O)c2cc(S(=O)(=O)N3CCOCC3)cn2C)cc1Cl	108%

SMILES	survival
Cc1ccc2onc(CC(=O)N3CCN(c4ccccc4F)CC3)c2c1	71%
O=C(NC1CCCCC1)C1OC(c2ccccc2)OC1C(=O)NC1CCCCC1 (configuration not stated)	86%
CCOC(=O)c1cnc2ccc(OC)cc2c1Nc1cccc(C(C)=O)c1	9% (active)
CCOc1ccccc1NC(=O)C1CCCN(S(=O)(=O)c2c(C)[nH]c(=O)[nH]c2=O)C1 (configuration not stated)	88%
CCOC(=O)c1c(SCC(=O)Nc2nc3ccccc3s2)nc(=O)[nH]c1C	6% (active)
Cc1cc2c(cc1NC(=O)c1ccccc1Cl)n(C)c(=O)c(=O)n2C	79%
Cc1ccc(-n2ncc3c(N(C)C)ncnc32)cc1Cl	94%
CCOC(=O)c1ccc(OCC2c3cc(OC)c(OC)cc3CCN2C(=O)Cc2ccc(F)cc2)cc1 (configuration not stated)	68%
Cc1ccc(-c2nnc(Nc3cccc(O)c3)c3ccccc23)cc1S(=O)(=O)NCC1CCCO1 (configuration not stated)	74%
Clc1ccccc1Cn1cccc1C1=NC(Cc2ccccc2)CO1 (configuration not stated)	40% (active)
COc1ccc(NC(=O)CSc2nc3ccccc3n2CC(=O)N(C)c2ccc(F)cc2)cc1	87%
COc1cc2c(-c3ccccc3O)nc3c(c(C)nn3-c3ccccc3)c2cc1OC	68%
CCCCn1c(=NC(=O)C(C)(C)Oc2ccc(Cl)cc2)c(C(=O)OCC)cc2c(=O)n3ccccc3nc21	60%
O=C(CN1C(=O)CSc2ccc(S(=O)(=O)N3CCCCC3)cc21)NCc1ccc(F)cc1Cl	79%
COc1ccc(CNCc2c(C(=O)O)c(C)n(Cc3ccccc3C)c2C)cc1OC	91%
CCCCNC(=O)CSC1=Nc2ccccc2C2=NC(CCC(=O)NCc3ccccc3OC)C(=O)N12 (configuration not stated)	0% (active)
Cc1c(C2=CCN(S(=O)(=O)c3cccc(Cl)c3)CC2)c2ccccc2n1CC(=O)N1CCCC1	75%
N#C/C(=C\c1ccc(-c2ccc(C(=O)O)cc2)o1)c1nc2ccccc2[nH]1	77%
COc1ccc(/C=C/C(=O)Nc2ccc3nc(N4CCCCC4)cc(C)c3c2)cc1OC	43% (active)
Cc1cccc(CN2CCC(CNC(=O)Cn3ncc4c([nH]c5ccc(C)cc54)c3=O)CC2)c1	120%
CCc1ccc(NC(=O)CSc2nnc(C(C)C)n2CC)cc1	96%
COc1cccc(-n2c(-c3ccccc3F)nc3c(cnn3-c3ccc(C)cc3)c2=O)c1	75%

SMILES	survival
Cc1ccc(S(=O)(=O)C2(C(=O)Nc3ccc(C(C)C)cc3)CC2)cc1	19% (active)
O=C(COCc1cc(-c2cccs2)on1)Nc1cccc(Cl)c1Cl	75%
CCN(c1ccccc1)c1nnc(NC(=O)Nc2ccc(Br)cc2F)s1	97%
COc1ccc(Cn2ccc3nc(C)c(C(=O)Nc4ccc(OC)cc4OC)cc3c2=O)cc1	8% (active)
COc1ccc(C(=O)Nc2cccc(OCc3cc(=O)n4c5c(sc4n3)CCCC5)c2)cc1OC	53%
CC(C)c1ccc(C2=CC(c3cccc(Cl)c3)n3c(nc4ccccc43)N2)cc1 (configuration not stated)	76%
CCN(CC)S(=O)(=O)c1nnc(NC(=O)COc2ccccc2Cl)s1	95%
O=C(NCC(=O)N1CCCCC1)c1ccccc1	97%
CCOc1ccc(NC(=O)Cn2c(=O)n(CCCCC(=O)NCc3ccc4c(c3)OCO4)c(=O)c3ccccc32)cc1	85%
CCCN(CCC)CC(O)Cn1cc(/C=C/C(=O)c2ccc(C)cc2)c2ccccc21 (configuration not stated)	-2% (active)
CC(=O)c1cccc(NC(=O)c2ccc(-n3c(C)nnc3C)cc2)c1	70%
COc1ccccc1N1CCN(C(CNC(=O)C(=O)NCCN(C)C)c2cccnc2)CC1 (configuration not stated)	69%
COc1ccc(-c2cc(C(F)(F)F)nc(NCc3ccccc3)n2)cc1	-4% (active)
CC(C)Cn1c(-c2ccc(S(=O)(=O)N3CCOCC3)cc2)csc1=Nc1cc(Cl)ccc1Cl	82%
CCOc1ccc(CCNC(=O)c2cc3c(=O)oc4ccc(C)cc4c3s2)cc1OCC	67%
N#CC(C#N)=C1c2ccccc2-c2c1nc1ccccc1[n+]2[O-]	78%
COc1ccc(OC)c(CNc2nc3ccc(C)cc3n3nnnc23)c1	88%
COC(=O)c1sccc1S(=O)(=O)N(CC(=O)Nc1cc(F)ccc1F)c1ccc(C)c(C)c1	128%
COc1ccccc1OCCCn1c(-c2ccc(Cl)cc2)nc2ccccc2c1=O	29% (active)
COc1cc(OC)c(NC(=O)c2cnn(-c3ccccc3)c2-n2cccc2)cc1Cl	84%
CCC1=Nc2cc(C(=O)N3CCC(C)CC3)ccc2Sc2ccc(C)cc21	-4% (active)
